Shown are actives, neighbours in structure and some others; about 4.6% of the full set was active somewhere.
USP7 inh: human USP7 deubiquitinase inhibition. purified USP7, Ub-rhodamine cleavage fluorescence. AID 1645854. Q93009. actives 0.3% (n = 47,000). inhibition, % at 20 µM
USP8 inh: human USP8 deubiquitinase inhibition; AID 1645853; inhibition, % at 20 µM; purified USP8, Ub-rhodamine cleavage fluorescence, 30 min; actives 4.2% (n = 47,000); P40818
UCHL1 inh: human UCHL1 deubiquitinase inhibition; purified UCHL1, Ub-rhodamine cleavage fluorescence; inhibition, % at 20 µM; actives 0.2% (n = 47,000)
USP10 inh: human USP10 deubiquitinase inhibition. purified USP10, Ub-rhodamine fluorescence, 60 min. actives 1.1% (n = 47,000). inhibition, % at 20 µM. Q14694
Target sequence (Q14694 whole entry, looked up): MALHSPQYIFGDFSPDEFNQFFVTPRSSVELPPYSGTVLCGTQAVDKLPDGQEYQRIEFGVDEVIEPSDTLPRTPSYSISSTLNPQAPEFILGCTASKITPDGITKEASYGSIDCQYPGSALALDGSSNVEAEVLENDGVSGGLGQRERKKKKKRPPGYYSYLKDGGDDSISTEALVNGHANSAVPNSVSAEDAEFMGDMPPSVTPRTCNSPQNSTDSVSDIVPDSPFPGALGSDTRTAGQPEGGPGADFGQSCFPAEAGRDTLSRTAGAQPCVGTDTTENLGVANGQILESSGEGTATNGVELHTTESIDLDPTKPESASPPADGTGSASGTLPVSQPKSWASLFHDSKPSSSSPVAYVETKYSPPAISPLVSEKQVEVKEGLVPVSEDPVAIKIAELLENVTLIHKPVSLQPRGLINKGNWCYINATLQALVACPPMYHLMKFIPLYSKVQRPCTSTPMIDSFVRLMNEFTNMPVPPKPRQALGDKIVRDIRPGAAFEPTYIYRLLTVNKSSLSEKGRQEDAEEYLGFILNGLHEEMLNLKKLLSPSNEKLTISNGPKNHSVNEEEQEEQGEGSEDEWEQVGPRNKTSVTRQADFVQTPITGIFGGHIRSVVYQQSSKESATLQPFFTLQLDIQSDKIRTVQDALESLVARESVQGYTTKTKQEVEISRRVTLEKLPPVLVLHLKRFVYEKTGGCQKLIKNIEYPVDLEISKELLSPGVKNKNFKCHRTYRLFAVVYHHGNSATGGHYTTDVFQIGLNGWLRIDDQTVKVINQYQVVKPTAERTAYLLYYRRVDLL
Active calls of the source: *. No stated cut-off is given here; in the data, active means inhibition above about 30%; inactive means the rest.

Results for O=C(Nc1ccc2[nH]c(=O)[nH]c2c1)c1cc2ccccc2o1 ?
USP7 inh: 13; USP8 inh: 42*; UCHL1 inh: 1; USP10 inh: 12

How did O=C(CC1CCCCC1)Nc1cc(F)c2nc(N3CCOCC3)ccc2c1 do in these assays?
USP7 inh: -3; USP8 inh: 65*; UCHL1 inh: -4; USP10 inh: -7

Results for COc1ccc(NC(=O)c2cccc3[nH]cc(CN4CCSCC4)c23)cc1 ?
USP7 inh: 0; USP8 inh: 61*; UCHL1 inh: 2; USP10 inh: 0

What do the screens show for `N#Cc1c(C(F)(F)F)cc(-c2ccccc2)nc1N1CCOCC1`?
USP7 inh: 0; USP8 inh: -5; UCHL1 inh: -2; USP10 inh: -2

How did Cc1nn(-c2ccc(Cl)cc2)c2[nH]c(=O)c(CNCc3ccc4c(c3)OCO4)cc12 do in these assays?
USP7 inh: -1; USP8 inh: 81*; UCHL1 inh: 2; USP10 inh: -1

Results for COc1ccc(NC(=O)C2CC(=O)Nc3nc(SCc4ccccc4)nn32)cc1 (configuration not stated) ?
USP7 inh: 3; USP8 inh: 4; UCHL1 inh: -1; USP10 inh: 15

What do the screens show for `O=c1c2cnc(N3CCN(c4ccccc4)CC3)nc2ccn1Cc1ccc2c(c1)OCO2`?
USP7 inh: 1; USP8 inh: 0; UCHL1 inh: 0; USP10 inh: 0

How did CCOC(=O)C1CCN(C(=O)CCC(=O)Nc2ccc3nc(N4CCN(CC)CC4)cc(C)c3c2)CC1 do in these assays?
USP7 inh: 3; USP8 inh: 7; UCHL1 inh: -1; USP10 inh: -5

Results for Cc1cc(C2CN(C(=O)c3ccc4n[nH]nc4c3)CCO2)nc(C)n1 (configuration not stated) ?
USP7 inh: 9; USP8 inh: -5; UCHL1 inh: 2; USP10 inh: 0

Results for CC(=O)Nc1nsc(N2CCC(C(=O)NCc3ccccc3)CC2)n1 ?
USP7 inh: -1; USP8 inh: -8; UCHL1 inh: -5; USP10 inh: -2

What do the screens show for `Cc1nc(C2CN(Cc3ccc4c(c3)OCCO4)CCO2)cc(=O)[nH]1` (configuration not stated)?
USP7 inh: -1; USP8 inh: 4; UCHL1 inh: -1; USP10 inh: 1

Results for O=C(CCc1nnc2ccc(N3CCCCC3)nn12)NCCN1CCOCC1 ?
USP7 inh: 3; USP8 inh: 41*; UCHL1 inh: 2; USP10 inh: 0

What do the screens show for `CC1(C)Cc2c(sc3nc(SCc4ccccc4Cl)nc(N)c23)CO1`?
USP7 inh: -44; USP8 inh: 25; UCHL1 inh: 4; USP10 inh: 19

Results for CCN(CC(=O)Nc1cc(C)on1)c1cccc2ccccc12 ?
USP7 inh: 0; USP8 inh: 90*; UCHL1 inh: 1; USP10 inh: 5

How did Cc1ccc(NC(=O)Cn2nc3c4c5c(sc4ncn3c2=O)CCCC5)cc1C do in these assays?
USP7 inh: -3; USP8 inh: 4; UCHL1 inh: -2; USP10 inh: -5

Results for COc1ccc(NC(=O)c2ccc(N3C(=O)C(C)CS3(=O)=O)cc2Cl)cc1 (configuration not stated) ?
USP7 inh: 1; USP8 inh: 14; UCHL1 inh: 0; USP10 inh: 3

How did COc1ccccc1NC(=O)c1nc(-c2cn(-c3ccc(F)cc3)nn2)no1 do in these assays?
USP7 inh: -9; USP8 inh: 57*; UCHL1 inh: -9; USP10 inh: 21

Results for CC1CCN(CCNC(=O)c2cc3cn(C4CC4)cc3s2)CC1 ?
USP7 inh: -17; USP8 inh: 54*; UCHL1 inh: -15; USP10 inh: -7

Results for Brc1ccc(-c2cn3c4ccccc4n(CCN4CCCCC4)c3n2)cc1 ?
USP7 inh: -3; USP8 inh: 48*; UCHL1 inh: 0; USP10 inh: -6

Results for CCOc1ccc(CC(=O)Nc2ccc(-c3cn4cccnc4n3)cc2)cc1 ?
USP7 inh: -24; USP8 inh: 40*; UCHL1 inh: 22; USP10 inh: 14

What do the screens show for `Cc1ccc2c(c1)-c1onc(C(=O)NCCc3c[nH]c4ccccc34)c1CO2`?
USP7 inh: 6; USP8 inh: -14; UCHL1 inh: 1; USP10 inh: -1

How did Cc1ccc(C)c(S(=O)(=O)N2CCC3(CC2)NC(=O)c2ccccc2N3)c1 do in these assays?
USP7 inh: 6; USP8 inh: 20; UCHL1 inh: 3; USP10 inh: -3

Results for COC(=O)[C@@H]1Cc2ncn(C)c2CN1C(=O)c1ccc(-c2ccccc2)cc1 ?
USP7 inh: -2; USP8 inh: -3; UCHL1 inh: 2; USP10 inh: 0

Results for COC(=O)c1ccc(C2c3[nH]c4ccccc4c3C[C@@H]3C(=O)N(c4ccc5c(c4)OCCO5)C(=O)N23)cc1 (some centres not stated) ?
USP7 inh: 8; USP8 inh: 5; UCHL1 inh: 1; USP10 inh: 48*

What do the screens show for `Oc1ccc(-c2nnc(Nc3ccc(Cl)c(Cl)c3)c3ccccc23)cc1`?
USP7 inh: 10; USP8 inh: 53*; UCHL1 inh: 6; USP10 inh: 21

How did CCC(=O)Nc1ccc(-n2cnc(C(=O)NC3CCCCC3)c2)nc1 do in these assays?
USP7 inh: -3; USP8 inh: -10; UCHL1 inh: -4; USP10 inh: -3

What do the screens show for `O=C(CNc1nc(Nc2ccccc2)nc(Nc2ccccc2)n1)Nc1ccccc1F`?
USP7 inh: 8; USP8 inh: 7; UCHL1 inh: 9; USP10 inh: 10

How did O=C(CNC(=O)c1cc(F)cc(F)c1)Nc1nc2ccccc2[nH]1 do in these assays?
USP7 inh: 7; USP8 inh: 36*; UCHL1 inh: 3; USP10 inh: 11

What do the screens show for `CCc1ccccc1NC(=O)COc1ccccc1-c1nnc(-c2ccccc2)o1`?
USP7 inh: 7; USP8 inh: 29; UCHL1 inh: 4; USP10 inh: 3

What do the screens show for `O=C(NCCc1ccccc1)c1cnc2sc3c(n2c1=O)CCCC3`?
USP7 inh: -1; USP8 inh: -5; UCHL1 inh: -3; USP10 inh: 0

How did O=C(NCc1cc2ccccc2[nH]1)c1ccc(COc2ccc(Br)cc2)cc1 do in these assays?
USP7 inh: -33; USP8 inh: 55*; UCHL1 inh: -19; USP10 inh: -10

How did CC(C)C[C@H](NC(=O)c1ccc2nc(-n3cccc3)sc2c1)C(=O)NCc1ccco1 do in these assays?
USP7 inh: -2; USP8 inh: 53*; UCHL1 inh: -3; USP10 inh: 14
